# In paper PMC5540273 (PLoS ONE, 2017):
# System: T1, DCAMKL3
# T1 construct: gene DCLK3
# Settings: concentration: 1 μM, replicates: in singlicate; n = 1
# 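Note: KINOMEscan kinase panel screen.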
row,SMILES,%Inh [%]
1,CN1C(=O)C(Nc2ccccc2)=C(c2ccccc2)C1=O [SB-300079],0
2,CCC(=O)c1c(-c2ccccc2)c2cc(Cl)ccc2c(=O)n1Cc1ccc(C(=O)O)cc1,0
3,COc1cc(Nc2nccc(N3CCC(NC(=O)C(C)c4ccc(Cl)cc4)C3)n2)cc(OC)c1OC (stereo not drawn) [GSK1379757],0
4,O=C(NCc1cccs1)c1cc(C(=O)c2c(Cl)cccc2Cl)c[nH]1 [GW823670],2
5,Cl.c1ccc(Cn2cnc3cc(Nc4ncnc5ccccc45)ccc32)cc1 [GW272142],0
6,COc1cc2ncn(-c3cc(OCc4ccc(S(C)(=O)=O)cc4)c(C(N)=O)s3)c2cc1OC [GW869979],0
7,CCS(=O)c1ccc(-c2coc3ccc(-c4nnc(C)o4)cc23)cc1 (stereo not drawn),0
8,O=C(Nc1n[nH]c2nc(-c3ccccc3)c(Br)cc12)C1CC1 [SB-708998],0
9,Cl.NS(=O)(=O)c1cccc(Nc2cc(-c3ccc(F)cc3)n[nH]2)c1 [GW824645],0
10,COC(=O)c1c(-c2ccccc2)c2cc(Br)ccc2c(=O)n1Cc1ccc(NC(=O)CCC(=O)O)cc1,0
11,CCCNC(=O)Nc1ccc(Oc2ncnc3ccn(C)c23)cc1,0
12,FC(F)(F)c1ccc(-c2ncn(CCCN3CCOCC3)c2-c2ccncc2)cc1 [SB-217780],4
13,Cc1c(Cn2c(C)nn3c(=O)cc(N4CCO[C@H](C)C4)nc23)cccc1C(F)(F)F [GSK2373690],11
14,COc1cccc(-n2cnc3c(N)ncnc32)c1 [SKF-97416],0
15,Nc1nc(N)c2nc(-c3ccccc3)[nH]c2n1 [SKF-12778],60
16,COc1ccc(CNC(=O)NC2CCN(c3ccnc(Nc4ccc(F)cc4)n3)C2)cc1 (stereo not drawn) [GSK1379706],2
17,COc1cccc(C2=C(N(C)c3ccccc3)C(=O)NC2=O)c1 [SB-334865],16
18,COc1ccc(-c2cc3c(C)nc(N)nc3n([C@H]3CC[C@H](OCCO)CC3)c2=O)cn1,0

row,SMILES,%Inh [%]
1,Nc1ncnc2c1ncn2-c1cccc2ccccc12 [SKF-97184],15
2,Cc1ccc(-c2ccc3c(ccc4sc5c(c43)NC[C@@H](C)N=C5N(C)C)n2)cn1,0
3,COc1cccc(C2=C(Nc3cccc(C(=O)O)c3)C(=O)NC2=O)c1 [SB-390770],13
4,Cc1nc(N(C)[C@H]2CN(C(=O)CC#N)CC[C@H]2C)c2cc[nH]c2n1,63
5,CN(C)c1cc(-c2ccc3c(N)n[nH]c3c2)nc(N)n1 [GSK2219329],0
6,COc1ccc(-c2cc3c(C)nc(N)nc3n([C@H]3CC[C@H](O)CC3)c2=O)cn1,0
7,OCCCNc1nccc(-c2c(-c3cccc(C(F)(F)F)c3)nn3cc(C(F)(F)F)ccc23)n1 [GW630813],0
8,O=C(Nc1n[nH]c2cc(-c3ccccc3F)ccc12)C1CC1 [SB-733371],0
9,Nc1nc(-c2ccccc2F)c(-c2ccnc3ccccc23)s1 [GW560459],1
10,Cn1c(=O)c(F)c(Nc2ccc(I)cc2F)c2c(=O)n(OC[C@H](O)CO)cnc21,20
11,Cc1cc(Nc2nc(-c3cccc(C)n3)nc3ccccc23)ccn1 [GW872411],0
12,COc1cc2nccc(Nc3ccc(OCc4ccc(NC(C)=O)cc4)cc3)c2cc1OC.Cl [GW440135],0
13,Cc1nnc(-c2ccc(C)c(-c3ccc(C(=O)O)cc3)c2)o1 [GW608005],0
14,CCS(=O)(=O)c1ccc(OC)c(Nc2ncc(-c3ccc(F)cc3)o2)c1.Cl [GW591947],6
15,CCc1ccc(-c2ccc3c(c2)-c2nn(C)cc2S(=O)(=O)N3C)cc1,0
16,CCC(=O)c1c(-c2ccccc2)c2cc(Cl)ccc2c(=O)n1Cc1cc(S(C)(=O)=O)n(CCC(C)(C)O)n1,21
17,C[C@@H]1CC[C@H](C(=O)NC2CCCCC2)CN1c1cc(-c2ccc3c(N)n[nH]c3c2)nc(N)n1 [GSK2291363],0
18,O=c1cc(N2CCOCC2)nc2n(Cc3ccc(F)c(Cl)c3)ccn12 [GSK2297099],0

# System: DDR1
# Settings: concentration: 1 μM, replicates: in singlicate; n = 1
row,SMILES,%Inh [%]
1,CN1C(=O)C(Nc2ccccc2)=C(c2ccccc2)C1=O [SB-300079],0
2,CCC(=O)c1c(-c2ccccc2)c2cc(Cl)ccc2c(=O)n1Cc1ccc(C(=O)O)cc1,24
3,COc1cc(Nc2nccc(N3CCC(NC(=O)C(C)c4ccc(Cl)cc4)C3)n2)cc(OC)c1OC (stereo not drawn) [GSK1379757],0
4,O=C(NCc1cccs1)c1cc(C(=O)c2c(Cl)cccc2Cl)c[nH]1 [GW823670],26
5,Cl.c1ccc(Cn2cnc3cc(Nc4ncnc5ccccc45)ccc32)cc1 [GW272142],5
6,COc1cc2ncn(-c3cc(OCc4ccc(S(C)(=O)=O)cc4)c(C(N)=O)s3)c2cc1OC [GW869979],20
7,CCS(=O)c1ccc(-c2coc3ccc(-c4nnc(C)o4)cc23)cc1 (stereo not drawn),0
8,O=C(Nc1n[nH]c2nc(-c3ccccc3)c(Br)cc12)C1CC1 [SB-708998],23
9,Cl.NS(=O)(=O)c1cccc(Nc2cc(-c3ccc(F)cc3)n[nH]2)c1 [GW824645],0
10,COC(=O)c1c(-c2ccccc2)c2cc(Br)ccc2c(=O)n1Cc1ccc(NC(=O)CCC(=O)O)cc1,2
11,CCCNC(=O)Nc1ccc(Oc2ncnc3ccn(C)c23)cc1,0
12,FC(F)(F)c1ccc(-c2ncn(CCCN3CCOCC3)c2-c2ccncc2)cc1 [SB-217780],5
13,Cc1c(Cn2c(C)nn3c(=O)cc(N4CCO[C@H](C)C4)nc23)cccc1C(F)(F)F [GSK2373690],15
14,COc1cccc(-n2cnc3c(N)ncnc32)c1 [SKF-97416],0
15,Nc1nc(N)c2nc(-c3ccccc3)[nH]c2n1 [SKF-12778],0
16,COc1ccc(CNC(=O)NC2CCN(c3ccnc(Nc4ccc(F)cc4)n3)C2)cc1 (stereo not drawn) [GSK1379706],8
17,COc1cccc(C2=C(N(C)c3ccccc3)C(=O)NC2=O)c1 [SB-334865],0
18,COc1ccc(-c2cc3c(C)nc(N)nc3n([C@H]3CC[C@H](OCCO)CC3)c2=O)cn1,0

row,SMILES,%Inh [%]
1,Nc1ncnc2c1ncn2-c1cccc2ccccc12 [SKF-97184],0
2,Cc1ccc(-c2ccc3c(ccc4sc5c(c43)NC[C@@H](C)N=C5N(C)C)n2)cn1,0
3,COc1cccc(C2=C(Nc3cccc(C(=O)O)c3)C(=O)NC2=O)c1 [SB-390770],0
4,Cc1nc(N(C)[C@H]2CN(C(=O)CC#N)CC[C@H]2C)c2cc[nH]c2n1,28
5,CN(C)c1cc(-c2ccc3c(N)n[nH]c3c2)nc(N)n1 [GSK2219329],0
6,COc1ccc(-c2cc3c(C)nc(N)nc3n([C@H]3CC[C@H](O)CC3)c2=O)cn1,0
7,OCCCNc1nccc(-c2c(-c3cccc(C(F)(F)F)c3)nn3cc(C(F)(F)F)ccc23)n1 [GW630813],15
8,O=C(Nc1n[nH]c2cc(-c3ccccc3F)ccc12)C1CC1 [SB-733371],0
9,Nc1nc(-c2ccccc2F)c(-c2ccnc3ccccc23)s1 [GW560459],7
10,Cn1c(=O)c(F)c(Nc2ccc(I)cc2F)c2c(=O)n(OC[C@H](O)CO)cnc21,0
11,Cc1cc(Nc2nc(-c3cccc(C)n3)nc3ccccc23)ccn1 [GW872411],0
12,COc1cc2nccc(Nc3ccc(OCc4ccc(NC(C)=O)cc4)cc3)c2cc1OC.Cl [GW440135],0
13,Cc1nnc(-c2ccc(C)c(-c3ccc(C(=O)O)cc3)c2)o1 [GW608005],7
14,CCS(=O)(=O)c1ccc(OC)c(Nc2ncc(-c3ccc(F)cc3)o2)c1.Cl [GW591947],0
15,CCc1ccc(-c2ccc3c(c2)-c2nn(C)cc2S(=O)(=O)N3C)cc1,0
16,CCC(=O)c1c(-c2ccccc2)c2cc(Cl)ccc2c(=O)n1Cc1cc(S(C)(=O)=O)n(CCC(C)(C)O)n1,14
17,C[C@@H]1CC[C@H](C(=O)NC2CCCCC2)CN1c1cc(-c2ccc3c(N)n[nH]c3c2)nc(N)n1 [GSK2291363],0
18,O=c1cc(N2CCOCC2)nc2n(Cc3ccc(F)c(Cl)c3)ccn12 [GSK2297099],10
